# Biological target: TSC22D2
# Test: pooled miR-30 sensor sort-seq; sequence = guide strand
# Details: shRNA
# Further: reference of the scale not given here.
row,Sequence,sensor-assay potency score (higher = more potent)
1,TAAAACTTCCACTTCTTCTCTT,0.683
2,TAGTATCGTCGACTTGCCCGAC,-0.774
3,TTCTCTTACTGCATACATCAAA,-0.826
4,TCAACAGGAATAGCTATGCTGA,-0.503
5,TAGCTGTGACACAGCAGTCAAG,-1.48
6,TTTTCTTCTAGTATCGTCGACT,-0.0154
7,TATTCCATACACGTCCATCGGC,-0.556
8,TAGTATTCCATACACGTCCATC,-1.07
9,TCTTCTAGTATCGTCGACTTGC,0.0712
10,TTAACAGTGCATTTTCTCGTTC,-0.691
11,TTTAACAGTGCATTTTCTCGTT,0.0173
12,AAAACTTCCACTTCTTCTCTTA,0.265

# Biological target: TSC22D3
# Test: as above
# Details: shRNA
row,Sequence,sensor-assay potency score (higher = more potent)
1,AACTTCTCCAGCTGCTCTGGGC,-1.22
2,TCGTTGATCAGGTAGCAGGGGT,-0.312
3,TAGCTGGGAGTTCTTCTCCACC,-1.58
4,TTCAGGGCTCAGACAGGACTGG,-0.708
5,TTCTTCATAGGAACAGTCGTTG,-0.524
6,ATGCTGTTGAGCTTGTCGGTAT,-1.17
7,TTCGATCTTGTTGTCTATGGCC,0.125
8,TTGTCGGTATTGAGGTTCTCAA,-1.48
9,TTCTTCTCCACCAGCTCTCGGA,-1.12
10,TTGCCAGGGTCTTCAACAGGGT,-0.965
11,TCGATCTTGTTGTCTATGGCCA,-0.64
12,TCTCTCACAGCATACATCAGAT,-0.863
13,TTGAGCTTGTCGGTATTGAGGT,-0.00573
14,TGTTCTCACGCTCTAGCTGGGA,-0.875
15,TAGGACATCTCTTGGCACCAGC,-0.981
16,TATGCTGTTGAGCTTGTCGGTA,-0.561
17,ATTGAGGTTCTCAAAGACCAGC,-1.14
18,TTGTTGTTCTCCCCGCTGCTGC,-1.15
19,TTCTTCACCAGATCCATGGCCT,0.0668
20,TTATGCTGTTGAGCTTGTCGGT,-0.79
21,TGAGCTTGTCGGTATTGAGGTT,-0.394
22,ATGGTCTGGTCGATGTTGCGGT,-0.997
23,TTGTCTATGGCCACCACGCTGG,-0.721
24,TTGTTGTCTATGGCCACCACGC,-1.5

# Biological target: TSEN34
# Test: as above
# Details: shRNA
row,Sequence,sensor-assay potency score (higher = more potent)
1,TTTCTGCTTCTTAGCAGCCTGG,-1.47
2,TCTTTAGACTGGACACGCCAGT,-1.04
3,TAGACTGGACACGCCAGTCCAG,-1.11
